Measurements from PubChem BioAssay (NCATS).
Where “and” joins values, the source holds several entries; their conditions need not be identical. Equal entries are not always repeated. Records with an inconclusive call do not appear. Calls of active or inactive are those of the source. Unless noted, calls come from the whole dose curve; as a rule, active = well fitted curve in the direction sought with a large enough effect; inconclusive = small, poorly fitted or top-dose-only effect, or another doubt; inactive = no such curve, though single readings can be large; an effect the other way counts as inactive or inconclusive. Bridge positions count the residues as written; N and C are the ends. Square brackets hold non-standard residues; d marks the D form. Peptide text beside a SMILES is read from it. * marks the point of attachment. Octanoyl(6-Me) = CCC(C)CCCCC(=O)*; Dab = NCC[CH](N)C(=O)O

Assays:
[1] = biological target: Cytochrome P450 3A4 (Homo sapiens) (UniProt P08684); assay: qHTS Assay for Inhibitors and Substrates of Cytochrome P450 3A4 (AID 884); note: nearly all actives have a fitted effect of over 50% in size; note: potency is the fitted concentration of half-maximal effect
In short: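 20 nM human CYP3A4 with 25 uM Luciferin-PPXE (at KM) in 200 mM KPO4, preincubated 10 min with compound; NADPH regeneration started a 60 min RT reaction. Luciferin detected by luminescence, normalized to 57 uM ketoconazole as full inhibition.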

[2] = biological target: Mitogen-activated protein kinase 10 (Mus musculus) (UniProt Q61831); assay: JNK3 AlphaScreen Assay (AID 530; active = well fitted curve in either direction with a large enough effect, not every such curve was filed as active;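 note: kinase came from lysate of stimulated human HepG2 cells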; note: potency is the fitted concentration of half-maximal effect)
In short: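 JNK3 came from HepG2 lysates pre-activated with IL-1beta and TNF-alpha and phosphorylated biotinylated GST-cJun (1-79) at 10 uM ATP, pH 7.6, room temperature. Compounds were titrated. AlphaScreen signal used anti-phospho-cJun (Ser73) antibody.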

[3] = MultiTox-Fluor Cytotoxicity Assay - LYMP1-002 - Dead Cells (AID 960);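 note: 0% = DMSO and 100% = tetraoctylammonium bromide; nearly all actives have a fitted effect of over 60% in size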
In short: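 Acute cytotoxicity in a human lymphoblastoid line is scored as rising dead-cell protease signal after 16 hr exposure at 37 C, measured fluorometrically (485/520).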

[4] = biological target: Estrogen receptor (Homo sapiens) (UniProt P03372); assay: qHTS assay for small molecule antagonists of estrogen receptor alpha signaling (AID 588513; active = well fitted curve in the direction sought with a large enough effect in the signal ratio, with a control signal flat, not every such curve was filed as active; the % refers to the signal ratio; note: % is set by controls: 0 for no effect and ±100 for the full control effect)
In short: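 ER-alpha-UAS-bla GripTite HEK 293 cells in 2% charcoal/dextran-treated FBS medium; compounds titrated (1:2, duplicate), then stimulated with 0.5 nM 17-beta-estradiol for 18 h at 37C. CCF4 beta-lactamase fluorescence; Hill-fit IC50 and efficacy.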

[5] = biological target: Glucocorticoid receptor (Homo sapiens) (UniProt P04150); assay: qHTS assay for small molecule agonists of glucocorticoid receptor signaling (AID 588532; active = well fitted curve in the direction sought with a large enough effect in the signal ratio, with a control signal flat; the % refers to the signal ratio;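 note: 100% = dexamethasone at 0.1 µM and 0% = DMSO only wells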); settings: HeLa MMTV-bla, beta-lactamase ratio, agonist, 18 h; stronger effect = higher value; percent of dexamethasone control, DMSO zero
In short: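 Stimulation of a glucocorticoid response element-driven beta-lactamase gene was measured in HeLa cells. Responses were scaled between DMSO basal and 0.1 uM dexamethasone, then fitted for half-maximal stimulation.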

[6] = biological target: Peroxisome proliferator-activated receptor gamma (Homo sapiens) (UniProt P37231); assay: qHTS assay for small molecule agonists of peroxisome proliferator-activated receptor gamma signaling (AID 588536; active = well fitted curve in the direction sought with a large enough effect in the signal ratio, with a control signal flat, not every such curve was filed as active; the % refers to the signal ratio;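 note: 0% = DMSO basal wells and 100% = rosiglitazone at 2 µM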)
In short: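 PPAR-gamma-UAS-bla HEK293 cells in medium with 1% charcoal/dextran-treated FBS were exposed to compounds for 16 h at 37 C. Beta-lactamase activity was read with CCF4 substrate (405 nm excitation, 460/530 nm emission).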

[7] = biological target: Vitamin D3 receptor (Homo sapiens) (UniProt P11473); assay: qHTS assay for small molecule agonists of vitamin D receptor signaling (AID 588543; calls by dose curve;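 note: 0% = DMSO basal and 100% = reference agonist control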)
In short: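 VDR-UAS-bla HEK293T cells, 2000/well, 2% charcoal-stripped FBS; compound titration 16 h at 37 C; CCF4 beta-lactamase ratio read. Normalized to 50 nM 1-alpha,25-dihydroxyvitamin D3 (100%) and DMSO; Hill fit gives EC50, efficacy.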

[8] = qHTS assay for small molecule agonists of retinoid X receptor alpha signaling (AID 588544; calls by dose curve;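 for activation: 0% = DMSO basal wells and 100% = reference agonist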); settings: HEK293T RXRa-UAS-bla, beta-lactamase reporter, 18 h; 530 nm emission
[9] = biological target: Retinoic acid receptor RXR-alpha (Homo sapiens) (UniProt P19793); assay: as above
[10] = biological target: Thyroid hormone receptor beta (Homo sapiens) (UniProt P10828); assay: qHTS assay for small molecule antagonists of thyroid hormone receptor beta signaling (AID 588547; active = well fitted inhibition curve with a large enough effect in the signal ratio, with a control signal flat, not every such curve was filed as active; the % refers to the signal ratio;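 note: cells stimulated with 0.4 nM T3 agonist during compound exposure; series mostly up to about 77 µM; % is set by controls: 0 for no effect and ±100 for the full control effect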); settings: TR-UAS-bla HEK293, beta-lactamase ratio, antagonist mode, 18 h
In short: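 TR-UAS-bla GripTite HEK293 cells in 2% charcoal/dextran FBS medium were preincubated 4 h at 37 C, given compound (0.59 nM to 92 uM) plus 0.4 nM T3 (final) for 18 h, then CCF4 for 2 h at RT; Hill fit gave IC50.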

[11] = biological target: Voltage-gated inwardly rectifying potassium channel KCNH2 (Homo sapiens) (UniProt Q12809); assay: qHTS Assay for Small Molecule Inhibitors of the Human hERG Channel Activity (AID 588834);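 note: top concentration of the series differs between compounds; % is set by controls: 0 for no effect and ±100 for the full control effect; lower thallium flux fluorescence means stronger hERG block; nearly all actives have a fitted effect of over 50% in size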
In short: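 U2OS cells BacMam-transduced with hERG, 2000 cells/well, compound ~10 min at 37 °C before stimulation buffer. FluxOR thallium flux fluorescence read kinetically on FDSS; decrease indicates block; AC50 from Hill fits.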

[12] = qHTS assay for small molecule activators of the p53 signaling pathway (AID 651743; active = well fitted activation curve with a large enough effect in the signal ratio, not every such curve was filed as active; the % refers to the signal ratio; note: series mostly up to about 92 µM; % of control where 0% means no effect); settings: HCT-116 p53RE-bla, beta-lactamase FRET ratio, 16 h; activation: stronger effect = higher value
In short: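 p53RE-bla HCT-116 cells with a stably integrated beta-lactamase reporter under p53 response elements were plated, rested 5 hours at 37 C/5% CO2, then exposed to compounds in DMSO for 16 hours at 37 C. LiveBLAzer B/G FRET substrate was read after 2 hours at room temperature.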

[13] = qHTS assay for small molecule disruptors of the mitochondrial membrane potential - 1 hr assay (AID 651754; calls by dose curve; note: % is set by controls: 0 for no effect and ±100 for the full control effect; nearly all actives have a fitted effect of over 35% in size)
In short: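 Steps: seed HepG2 cells and let attach overnight; pin-transfer compound or vehicle; incubate 1 hr at 37C; add Mito-MPS dye for 30 min; read two-channel fluorescence for monomer and aggregate forms.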

[14] = qHTS assay for small molecule disruptors of the mitochondrial membrane potential - 5 hr assay (AID 651755; calls by dose curve; note: % is set by controls: 0 for no effect and ±100 for the full control effect; nearly all actives have a fitted effect of over 40% in size)
In short: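 HepG2 cells, attached overnight at 37C, were exposed to compound or DMSO for 5 hr at 37C, 5% CO2. Mito-MPS dye was then added for 30 min, and fluorescence read at 490/535 nm (monomers) and 540/590 nm (aggregates).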

[15] = biological target: Tumor necrosis factor (Homo sapiens) (UniProt P01375); assay: qHTS assay to identify small molecules that stimulate Tumor Necrosis Factor-alpha (TNF-alpha) secretion (AID 651757; active = well fitted curve in the direction sought with a large enough effect in the signal ratio; the % refers to the signal ratio; note: 0% is about no effect)
In short: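 Secreted TNF-alpha from compound-treated THP-1 cells (17 hrs, 37 C) was quantified with a homogeneous time-resolved fluorescence antibody assay.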

[16] = qHTS assay for small molecule antagonists of the retinoid-related orphan receptor gamma (ROR-gamma) signaling pathway - cell viability counter screen (AID 720652; active = well fitted curve in the direction sought with a large enough effect in the repeat runs; an effect the other way counts as inactive or inconclusive;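 note: CHO reporter cells with doxycycline-induced ROR-gamma expression; series mostly up to about 92 µM; compound exposure lasted 16 hr before ATP read; % is set by controls: 0 for no effect and ±100 for the full control effect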)
In short: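 Cytotoxicity is quantified via intracellular ATP (CellTiter-Glo luminescence) in doxycycline-induced CHO ROR response element-luciferase reporter cells treated with compound for 16 hr at 37 C, 5% CO2.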

[17] = biological target: Nuclear receptor subfamily 1 group I member 2 (Rattus norvegicus) (UniProt Q9R1A7); assay: qHTS assay for small molecule activators of the rat pregnane X receptor (rPXR) signaling pathway (AID 651751; call rule not given here; note: 0% is about no effect); settings: rPXR reporter cells, luciferase (One-Glo), 24 h
[18] = qHTS assay for small molecule activators of the human pregnane X receptor (PXR) signaling pathway (AID 720659; call rule not given here; note: 0% is about no effect)
[19] = MultiTox-Fluor Cytotoxicity Assay - LYMP1-001 - Live Cells (AID 947);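 note: 0% = DMSO only and full inhibition = tetraoctylammonium bromide control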
[20] = Cell Viability - LYMP2-004 (AID 966); note: nearly all actives have a fitted effect of over 65% in size; note: potency is the fitted concentration of half-maximal effect
In short: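 Acute toxicity is scored as a concentration-dependent drop in intracellular ATP, quantified by luciferase luminescence, in human lymphoblastoid cells exposed to compound for 24 hr. AC50 derives from Hill-equation modelling.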

Sequence of Tumor necrosis factor (Homo sapiens) (P01375 whole entry, looked up): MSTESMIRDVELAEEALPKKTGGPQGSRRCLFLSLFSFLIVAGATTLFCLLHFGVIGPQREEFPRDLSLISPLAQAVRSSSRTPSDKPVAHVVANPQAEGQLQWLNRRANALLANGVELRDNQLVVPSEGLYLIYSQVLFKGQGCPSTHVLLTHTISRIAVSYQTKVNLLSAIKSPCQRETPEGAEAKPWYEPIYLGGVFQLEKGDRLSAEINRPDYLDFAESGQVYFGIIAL
Sequence of Retinoic acid receptor RXR-alpha (Homo sapiens) (P19793 whole entry, looked up): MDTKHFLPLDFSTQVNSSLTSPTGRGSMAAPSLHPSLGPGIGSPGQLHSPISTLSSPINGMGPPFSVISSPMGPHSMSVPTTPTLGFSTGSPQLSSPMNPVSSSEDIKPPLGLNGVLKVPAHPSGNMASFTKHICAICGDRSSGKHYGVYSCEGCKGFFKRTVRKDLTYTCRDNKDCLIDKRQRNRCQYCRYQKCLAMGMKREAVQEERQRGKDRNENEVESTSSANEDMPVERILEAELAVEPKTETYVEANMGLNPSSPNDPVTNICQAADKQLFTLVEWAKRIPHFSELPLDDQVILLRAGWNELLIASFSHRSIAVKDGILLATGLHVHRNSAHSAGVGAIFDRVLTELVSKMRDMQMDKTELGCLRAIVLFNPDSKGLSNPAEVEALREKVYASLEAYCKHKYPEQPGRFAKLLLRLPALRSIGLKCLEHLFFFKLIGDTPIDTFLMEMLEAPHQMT
Sequence of Peroxisome proliferator-activated receptor gamma (Homo sapiens) (P37231 whole entry, looked up): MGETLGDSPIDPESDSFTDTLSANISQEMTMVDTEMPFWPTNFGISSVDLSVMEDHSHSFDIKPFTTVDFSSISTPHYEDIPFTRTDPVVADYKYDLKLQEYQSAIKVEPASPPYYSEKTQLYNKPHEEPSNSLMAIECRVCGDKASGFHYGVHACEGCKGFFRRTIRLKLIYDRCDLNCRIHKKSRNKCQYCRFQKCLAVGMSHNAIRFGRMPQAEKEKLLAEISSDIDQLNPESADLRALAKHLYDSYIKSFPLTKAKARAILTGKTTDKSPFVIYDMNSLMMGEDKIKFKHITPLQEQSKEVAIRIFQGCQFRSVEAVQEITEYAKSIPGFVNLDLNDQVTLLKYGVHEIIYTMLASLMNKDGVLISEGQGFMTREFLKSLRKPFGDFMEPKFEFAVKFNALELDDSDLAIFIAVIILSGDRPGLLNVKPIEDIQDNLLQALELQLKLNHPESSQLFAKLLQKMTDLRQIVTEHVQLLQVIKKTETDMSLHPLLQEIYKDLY
Sequence of Thyroid hormone receptor beta (Homo sapiens) (P10828 whole entry, looked up): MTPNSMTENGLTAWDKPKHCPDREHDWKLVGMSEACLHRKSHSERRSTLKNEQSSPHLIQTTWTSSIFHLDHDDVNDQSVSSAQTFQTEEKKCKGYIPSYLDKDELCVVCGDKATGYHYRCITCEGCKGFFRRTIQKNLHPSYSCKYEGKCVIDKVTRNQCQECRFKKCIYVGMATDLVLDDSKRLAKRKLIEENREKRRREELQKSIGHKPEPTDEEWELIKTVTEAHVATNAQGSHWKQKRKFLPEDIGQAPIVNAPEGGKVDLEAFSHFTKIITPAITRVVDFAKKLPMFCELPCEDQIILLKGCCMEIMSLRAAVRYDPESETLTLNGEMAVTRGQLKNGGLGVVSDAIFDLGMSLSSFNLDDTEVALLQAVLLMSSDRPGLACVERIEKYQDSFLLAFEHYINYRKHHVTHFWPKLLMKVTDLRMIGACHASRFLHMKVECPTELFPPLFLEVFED
Sequence of Vitamin D3 receptor (Homo sapiens) (P11473 whole entry, looked up): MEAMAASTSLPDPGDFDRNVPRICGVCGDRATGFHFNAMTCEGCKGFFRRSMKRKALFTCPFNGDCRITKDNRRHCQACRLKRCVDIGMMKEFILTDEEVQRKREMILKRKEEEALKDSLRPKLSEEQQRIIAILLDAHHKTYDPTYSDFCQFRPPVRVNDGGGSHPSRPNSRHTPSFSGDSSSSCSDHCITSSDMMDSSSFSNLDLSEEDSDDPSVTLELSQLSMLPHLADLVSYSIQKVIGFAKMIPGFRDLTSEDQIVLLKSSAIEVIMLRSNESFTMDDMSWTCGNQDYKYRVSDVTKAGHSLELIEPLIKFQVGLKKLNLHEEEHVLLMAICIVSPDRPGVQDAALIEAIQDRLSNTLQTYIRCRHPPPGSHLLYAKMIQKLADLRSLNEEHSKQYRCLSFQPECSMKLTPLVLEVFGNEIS
Sequence of Cytochrome P450 3A4 (Homo sapiens) (P08684 whole entry, looked up): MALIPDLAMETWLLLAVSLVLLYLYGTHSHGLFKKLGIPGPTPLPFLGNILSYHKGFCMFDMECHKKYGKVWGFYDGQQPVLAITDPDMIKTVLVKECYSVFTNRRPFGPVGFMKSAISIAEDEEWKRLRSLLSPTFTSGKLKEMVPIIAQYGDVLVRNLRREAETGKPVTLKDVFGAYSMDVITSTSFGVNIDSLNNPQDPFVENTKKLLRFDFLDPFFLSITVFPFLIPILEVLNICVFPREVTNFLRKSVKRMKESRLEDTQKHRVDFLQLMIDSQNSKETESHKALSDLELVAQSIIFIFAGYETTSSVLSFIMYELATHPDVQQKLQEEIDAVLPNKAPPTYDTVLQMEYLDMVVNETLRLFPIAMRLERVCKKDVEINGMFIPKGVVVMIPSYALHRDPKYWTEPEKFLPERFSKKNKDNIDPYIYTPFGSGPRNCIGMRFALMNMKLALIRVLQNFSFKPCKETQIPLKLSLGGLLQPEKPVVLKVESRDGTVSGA
Sequence of Nuclear receptor subfamily 1 group I member 2 (Rattus norvegicus) (Q9R1A7 whole entry, looked up): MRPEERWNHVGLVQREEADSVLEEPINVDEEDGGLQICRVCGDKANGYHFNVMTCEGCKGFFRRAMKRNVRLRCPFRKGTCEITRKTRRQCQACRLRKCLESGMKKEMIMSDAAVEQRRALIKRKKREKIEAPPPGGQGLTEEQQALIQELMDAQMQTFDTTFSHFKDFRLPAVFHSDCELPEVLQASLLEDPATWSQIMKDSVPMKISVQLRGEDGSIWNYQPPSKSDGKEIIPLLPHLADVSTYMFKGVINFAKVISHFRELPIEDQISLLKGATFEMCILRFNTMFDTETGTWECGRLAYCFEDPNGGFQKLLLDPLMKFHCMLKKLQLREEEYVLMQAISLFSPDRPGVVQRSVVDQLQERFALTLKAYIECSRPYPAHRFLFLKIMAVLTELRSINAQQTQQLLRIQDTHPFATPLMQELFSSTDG
Sequence of Glucocorticoid receptor (Homo sapiens) (P04150 whole entry, looked up): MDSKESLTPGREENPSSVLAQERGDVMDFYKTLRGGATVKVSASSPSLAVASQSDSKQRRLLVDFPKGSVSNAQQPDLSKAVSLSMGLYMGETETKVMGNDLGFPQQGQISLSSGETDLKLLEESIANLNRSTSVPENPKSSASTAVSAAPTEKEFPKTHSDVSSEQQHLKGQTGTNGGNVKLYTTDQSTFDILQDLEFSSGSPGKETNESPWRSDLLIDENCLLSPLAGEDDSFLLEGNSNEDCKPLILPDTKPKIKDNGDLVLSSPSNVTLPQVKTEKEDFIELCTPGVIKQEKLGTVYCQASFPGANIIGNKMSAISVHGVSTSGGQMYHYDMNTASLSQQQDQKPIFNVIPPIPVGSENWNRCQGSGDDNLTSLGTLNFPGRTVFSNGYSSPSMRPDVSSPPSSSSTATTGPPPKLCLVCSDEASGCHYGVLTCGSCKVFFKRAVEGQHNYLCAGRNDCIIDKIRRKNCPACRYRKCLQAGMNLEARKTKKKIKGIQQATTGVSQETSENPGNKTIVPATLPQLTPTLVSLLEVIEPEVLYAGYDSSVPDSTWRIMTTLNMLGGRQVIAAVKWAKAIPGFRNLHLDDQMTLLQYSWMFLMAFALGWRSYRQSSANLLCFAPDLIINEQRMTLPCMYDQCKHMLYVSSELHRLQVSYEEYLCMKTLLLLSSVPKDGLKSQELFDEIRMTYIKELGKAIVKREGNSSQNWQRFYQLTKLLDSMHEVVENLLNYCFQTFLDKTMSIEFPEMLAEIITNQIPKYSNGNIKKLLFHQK
Sequence of Estrogen receptor (Homo sapiens) (P03372 whole entry, looked up): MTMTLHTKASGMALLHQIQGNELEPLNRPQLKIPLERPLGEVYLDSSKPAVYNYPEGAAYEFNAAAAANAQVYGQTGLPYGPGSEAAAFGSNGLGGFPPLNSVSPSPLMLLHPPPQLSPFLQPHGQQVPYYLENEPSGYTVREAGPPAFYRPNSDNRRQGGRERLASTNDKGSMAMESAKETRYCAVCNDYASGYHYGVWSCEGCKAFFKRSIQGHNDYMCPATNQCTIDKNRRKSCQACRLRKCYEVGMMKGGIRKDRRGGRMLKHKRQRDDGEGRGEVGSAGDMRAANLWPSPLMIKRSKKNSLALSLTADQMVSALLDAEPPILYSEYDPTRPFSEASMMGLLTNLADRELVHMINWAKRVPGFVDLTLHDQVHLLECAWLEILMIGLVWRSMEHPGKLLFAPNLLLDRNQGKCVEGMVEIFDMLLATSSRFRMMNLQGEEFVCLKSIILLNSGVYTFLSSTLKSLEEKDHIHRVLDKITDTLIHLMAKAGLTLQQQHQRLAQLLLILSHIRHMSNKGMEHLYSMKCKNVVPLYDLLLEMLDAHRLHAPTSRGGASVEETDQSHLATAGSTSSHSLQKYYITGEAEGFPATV

Nc1nc(-c2ccc(Cl)c(Cl)c2)c(-c2ccncc2)s1
active: Potency [1] 0.794 µM

CCCCCCCCCCCCC[N+](C)(C)Cc1ccccc1
inactive: Potency [1]

c1ccc2scnc2c1
inactive: Potency [2] | Potency [1] | Potency [3] | Potency [4] | activation [5] -6.61% | outcome [6] | outcome [7] | outcome [9] | activity change % (negative = inhibition) [10] 10.2% | Potency [11] | activation [12] 0.66% | Potency [13] | Potency [14] | outcome [15] | Potency [16] | max response [17] -1.2% | outcome [18]
-4.98%: max response [8]

CCC(C)CCCCC(=O)NC(CCN)C(=O)NC(C(=O)NC(CCN)C(=O)NC1CCNC(=O)C(C(C)O)NC(=O)C(CCN)NC(=O)C(CCN)NC(=O)C(CC(C)C)NC(=O)C(Cc2ccccc2)NC(=O)C(CCN)NC1=O)C(C)O (stereo unspecified) ({Octanoyl(6-Me)}-[Dab]T[Dab][Dab][Dab]FL[Dab][Dab]T; lactam 4-C; configuration not given here)
inactive: Potency [1]

O=S(=O)(O)c1ccccc1
inactive: Potency [2] | Potency [1] | Potency [19] | Potency [3] | Potency [20] | activation [5] -5.18% | outcome [6] | outcome [7] | outcome [9] | Potency [11] | Potency [13] | Potency [14] | outcome [15] | Potency [16] | max response [17] 2.35% | outcome [18]
0.332%: max response [8]

Cc1cccc(O)c1
inactive: activation [5] 1.46% and -4.97% | outcome [6] | activity change % (negative = inhibition) [10] -9.11% and -4.09% | activation [12] -5.47% and -2.85% | max response [17] -3.23% and 0.598%

O=C1CCc2ccccc2O1
-3.26%: max response [8]
inactive: Potency [2] | Potency [1] | Potency [19] | Potency [3] | Potency [20] | Potency [4] | activation [5] -2.22% | outcome [6] | outcome [7] | outcome [9] | activity change % (negative = inhibition) [10] -1.36% | Potency [11] | activation [12] -0.942% | Potency [13] | Potency [14] | outcome [15] | Potency [16] | max response [17] 3.11% | outcome [18]

O[C@@H]([C@H](O)[C@@H](O)CBr)[C@@H](O)CBr
inactive: Potency [2] | Potency [1] | Potency [19] | Potency [3] | Potency [20] | Potency [4] | outcome [6] | outcome [7] | outcome [9] | activity change % (negative = inhibition) [10] -6.77% | Potency [11] | activation [12] 4.39% | Potency [14] | outcome [15] | Potency [16] | max response [17] 0.919% | outcome [18]
-11.8%: max response [8]

CC1(C)S[C@@H]2[C@H](NC(=O)COc3ccccc3)C(=O)N2[C@H]1C(=O)O
-5.75%: max response [8]
inactive: activation [5] 10.3% | outcome [6] | outcome [7] | outcome [9] | activation [12] -0.552% | max response [17] -0.437% | outcome [18]

O=c1cc(-c2cccc(O)c2)oc2c(O)c(O)ccc12
active: Potency [2] 7.94 µM | Potency [1] 15.8 µM

O=C(O)c1ccccc1C(c1ccc(O)cc1)c1ccc(O)cc1
inactive: Potency [2] | Potency [1] | Potency [19] | Potency [3] | Potency [20] | Potency [4] | activation [5] -2.81% and -6.49% | outcome [6] | outcome [9] | activity change % (negative = inhibition) [10] 4.41% and 9.59% | Potency [11] | outcome [15] | Potency [16] | max response [17] 0.601% and -3.77%
-8.41% and -22.6%: max response [8]

COc1ccc2nc(N)sc2c1
-6.78% and -2.22%: max response [8]
inactive: Potency [2] | Potency [19] | Potency [3] | Potency [20] | Potency [4] | activation [5] -7.22% and -9.63% | outcome [6] | outcome [7] | outcome [9] | activity change % (negative = inhibition) [10] -0.575% and 14.1% | Potency [11] | Potency [13] | Potency [14] | Potency [16]

C=Cc1ccccc1Cl
inactive: Potency [2] | Potency [1] | Potency [19] | Potency [3] | Potency [20] | Potency [4] | activation [5] -0.22% | outcome [6] | outcome [7] | outcome [9] | activity change % (negative = inhibition) [10] 9.88% | Potency [11] | activation [12] -0.152% | Potency [13] | Potency [14] | outcome [15] | Potency [16] | max response [17] 1.05% | outcome [18]
-6.66%: max response [8]

Cc1ccc([N+](=O)[O-])cc1N
inactive: Potency [2] | Potency [19] | Potency [3] | Potency [20] | Potency [4] | outcome [6] | outcome [7] | outcome [9] | activity change % (negative = inhibition) [10] 15.7% and 9.17% | Potency [11] | activation [12] -1.56% and -5% | Potency [13] | Potency [14] | outcome [15] | Potency [16] | max response [17] 0.691% and 2.27% | outcome [18]
-6.56% and -2.61%: max response [8]

NC1=NC(S)C2N=CN=C2N1 (stereo unspecified)
active: Potency [20] 7.94 µM
inactive: Potency [2] | Potency [1] | activation [5] -9.94% | outcome [7] | activity change % (negative = inhibition) [10] 18.1% | Potency [11] | Potency [13] | Potency [14] | max response [17] -3.62%

CCCCCCCCCCCCCCC1CO1 (stereo unspecified)
-14.5% and -12.1%: max response [8]
inactive: Potency [2] | Potency [1] | Potency [19] | Potency [20] | Potency [4] | activation [5] 1.74% and -2.57% | outcome [6] | outcome [7] | outcome [9] | activity change % (negative = inhibition) [10] 8.79% | Potency [11] | activation [12] 0.526% and -2.5% | outcome [15] | Potency [16] | max response [17] -5.5% and 2.15% | outcome [18]
